Screens as filed in PubChem.
SW480 rereplic = inducers of DNA re-replication in SW480 colon cancer cells. SW480 DNA re-replication, Hoechst DNA content imaging, 48 h. Potency, µM (top dose mostly 46.1 µM), for inactives: at the top dose re-replication activation, most hits filed as activators. 340,000 tested, 1.8% active. AID 624297; note: potency is the fitted concentration of half-maximal effect; % of control where 0% means no effect; nearly all actives have a fitted effect of over 55% in size
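Hoechst fluorescence of nuclei (405 nm excitation, 500-530 nm emission) measured by plate-scanning imager after 48 hr compound exposure at 37 C; re-replication scored as increased number of nuclei with elevated intensity.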
D3 ag = D3 dopamine receptor (human) agonism; AID 652048; P35462; 410,000 tested, 0.58% active; D3R DiscoveRx beta-arrestin cells, luminescence, 90 min; max activation, %; in the data active = max activation above about 30%; note: 0% is about no effect
Target sequence (P35462 whole entry, looked up): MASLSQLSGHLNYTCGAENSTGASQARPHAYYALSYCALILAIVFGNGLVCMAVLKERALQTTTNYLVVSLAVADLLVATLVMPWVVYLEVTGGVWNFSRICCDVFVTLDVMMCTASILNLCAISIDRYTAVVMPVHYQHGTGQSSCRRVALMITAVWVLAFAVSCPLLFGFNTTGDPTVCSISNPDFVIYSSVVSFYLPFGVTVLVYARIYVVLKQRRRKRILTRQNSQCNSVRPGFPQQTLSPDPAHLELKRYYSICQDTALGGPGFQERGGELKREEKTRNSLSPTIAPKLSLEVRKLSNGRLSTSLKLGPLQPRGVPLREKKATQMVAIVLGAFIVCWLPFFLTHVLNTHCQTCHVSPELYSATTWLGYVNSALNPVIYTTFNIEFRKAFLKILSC
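Cells at 1500/well, incubated overnight, then treated with pinned compounds (dopamine as control) for 90 min at 37 degrees C. DiscoveRx reagent added for 30 - 60 minutes at room temperature; luminescence read.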
KB-V1 cytotox = KB-V1 MDR subline cytotoxicity; AID 1347076; KB-V1 MDR cells viability, CellTiter-Glo, 72 h; 400,000 tested, 3.4% active; Potency, µM (highest dose often 46.1 µM), hits mostly cytotoxic; note: potency is the fitted concentration of half-maximal effect; % is set by controls: 0 for no effect and ±100 for the full control effect; nearly all actives have a fitted effect of over 60% in size
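Readout: CellTiter-Glo luminescence, 10 min after addition. Cells: KB-V1 MDR subline, 72 h at 37 degrees C with compound. Analysis: corrected, normalized data fitted to concentration-effect curves.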
KB-3-1 tox = KB-3-1 parental cell cytotoxicity. KB-3-1 viability, CellTiter-Glo ATP luminescence, 72 h. Potency, µM (series often up to 46.1 µM), most hits filed as cytotoxic. 400,000 tested, 1.4% active; note: potency is the fitted concentration of half-maximal effect; % is set by controls: 0 for no effect and ±100 for the full control effect; nearly all actives have a fitted effect of over 60% in size
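Luminescent ATP read-out (CellTiter-Glo) measures survival of drug-naive KB-3-1 cells after 72 h compound exposure at 37 °C. Titration series was screened from lowest to highest concentration, with DMSO vehicle plates as background controls.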
D3 antag = D3 dopamine receptor (human) antagonism | P35462 | D3R cells, DiscoveRx beta-arrestin luminescence, antagonist mode; active compounds read low | max response, negative = inhibition, % | 360,000 tested, 2.5% active | AID 652054; in the data active = max response below about -50%; inconclusive = no clear call, values can overlap the other calls; note: % is set by controls: 0 for no effect and ±100 for the full control effect
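Cells expressing the human receptor were seeded at 1500 cells/well, incubated overnight at 37 degrees C in 5% CO2, then exposed to library compounds with dopamine controls for 90 minutes at 37 degrees C before luminescent detection.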
MCF10A rereplic = DNA re-replication induction in MCF 10a cells; Potency, µM (series often up to 46.1 µM), for the others: at the top dose activity, positive = re-replication, most hits filed as activators; 350,000 tested, 2.9% active; AID 624296; MCF 10A DNA re-replication, Hoechst nuclear intensity, 48 h; note: potency is the fitted concentration of half-maximal effect; % of control where 0% means no effect; nearly all actives have a fitted effect of over 50% in size
The depositor's hits bear a star; i = inactive; ? = inconclusive; · = no result shown; ! = not active in a repeat. Compounds with a hit are over-represented: about 8.9% of the library has one in this group of screens. Unless noted, calls come from the whole dose curve; as a rule, active = well fitted curve in the direction sought with a large enough effect; inconclusive = small, poorly fitted or top-dose-only effect, or another doubt; inactive = no such curve, though single readings can be large; an effect the other way counts as inactive or inconclusive.

SMILES	SW480 rereplic	D3 ag	KB-V1 cytotox	KB-3-1 tox	D3 antag	MCF10A rereplic
CC(=O)Nc1cc(OC(C)=O)c2nonc2c1OC(C)=O	2.91µM*	-10.5	i	?	?	?
O=C(NC1CCCCCCC1)c1ccc(S(=O)(=O)N2CCCC2)cc1	-5.3%	3.4	i	i	-52.8*	3.7%
Nc1c(Cl)cc2c(c1Br)Cc1ccccc1-2	4.6%	-10.0	i	i	5.7	-3.8%
CC(C)CNC(=O)N1CCN(S(=O)(=O)c2ccc3c(ccn3C)c2)CC1	·	-1.2	i	i	·	·
CC(=O)c1cccc(-c2ccnc3c2CC(C(=O)NCC2CC2)O3)c1 (centres undefined)	·	-7.5	i	?	-25.5	·
Cn1c(=O)oc2cc(S(=O)(=O)N3CCCC(C(=O)NC4CCCc5ccccc54)C3)ccc21 (centres undefined)	-1.9%	0.1	?	5.8µM*	-21.7	0.9%
Cc1cc(C)n(CCc2nc(-c3ccc(C(C)(C)C)cc3)cs2)n1	13.8%	2.3	16.4µM*	i	12.6	?
Cc1ccc(/C(=C\CN2CCCC2)c2cccc(/C=C/C(=O)O)n2)cc1	·	-10.7	·	·	·	·
Cc1occc1C(=O)Nc1cccc([N+](=O)[O-])c1C	-27.5%	-0.7	i	i	0.4	0.1%
CCN(C(=O)CCS(=O)(=O)c1ccc2c(c1)CCN2C(C)=O)c1cccc(C(F)(F)F)c1	·	0.1	?	i	·	·
C=Cc1ccc(Cn2c(=O)n(-c3cccc(Cl)c3)c(=O)c3c4c(sc32)CN(C(C)=O)CC4)cc1	·	2.9	i	?	·	·
CCCC1CCc2c(sc(NC(=O)OCC)c2C#N)C1 (centres undefined)	10.3µM*	7.1	5.8µM*	?	37.9	?
C(=C\c1c[nH]c2ccccc12)/c1ccc2ccccc2n1	·	·	i	i	·	·
COC(=O)c1c(N)sc(Cc2ccccc2)c1C	-20.7%	-0.8	i	i	1.7	13.1%
COc1cc2c(cc1OC)CN(C(=O)/C=C/c1ccccc1[N+](=O)[O-])CC2	16.4µM*	1.7	i	?	11.7	13µM*
O=C(CCl)N1c2ccccc2SCC1c1ccccc1 (centres undefined)	14.6µM*	-8.1	i	?	-28.6	7.31µM*
COc1ccc([C@H]2CC(=O)C[C@@H](CCn3cc(-c4ccccn4)nn3)O2)cc1	·	2.3	i	i	4.0	·
O=C(c1cn(Cc2ccccc2)nc1-c1ccccc1)N1CCN(c2ccccn2)CC1	?	-0.9	?	10.3µM*	10.3	5.0%
Cc1nc(N2CCN(C(=O)c3ccco3)CC2)c2c3c(sc2n1)CC(C)CC3 (centres undefined)	-169.3%	2.1	8.2µM*	i	12.2	?
COc1cccc(Cn2c(=O)cc(C)c3c(C)nn(C)c32)c1	·	14.0	i	?	·	·
CCOC(=O)/C(=N/Nc1ccccc1)N1CCCc2ccccc21	0.8%	2.1	16.4µM*	i	-18.2	-32.9%
OC1(c2ccc(Cl)cc2)CCN(Cc2cn[nH]c2-c2ccccc2)CC1	-2.6%	-12.5	i	i	-97.6*	2.0%
CC(=O)O[C@@H]1C[C@H]2C(C)(C)C(=O)C=C[C@]2(C)[C@H]2CC[C@@]3(C)[C@H](c4ccoc4)OC(=O)[C@H]4O[C@]43[C@@]21C	4.11µM*	-11.7	?	?	-5.0	?
Cc1c(C(=O)NCc2cccc(Cl)c2)sc(=O)n1Cc1ccc(C(=O)N(C)C)cc1	·	6.3	20.6µM*	?	12.4	·
N/C(=N\OC(=O)COc1ccccc1)c1ccccn1	18.4µM*	-1.2	i	i	-1.6	4.3%
SMILES	SW480 rereplic	D3 ag	KB-V1 cytotox	KB-3-1 tox	D3 antag	MCF10A rereplic
C=C[C@]1(C)C[C@@H](OC(=O)CSCCN(CC)CC)[C@]2(C)C(C)CC[C@]3(CCC(=O)[C@H]32)[C@@H](C)[C@@H]1O (some centres undefined)	?	-59.2	?	i	-88.8*!	0.0%
COc1ccc(OC)c(NC(=O)CSc2nccn2-c2cc(C)cc(C)c2)c1	·	-12.6	?	i	·	·
Cc1ccc(C2C(=O)N(C3CCCCCC3)CC(=O)N2C(C)C)cc1 (centres undefined)	·	6.9	·	·	·	·
Cc1sc2nc(CSc3ccccc3)nc(N3CCN(C)CC3)c2c1C	19.5%	-3.0	i	?	-93.3*	13.6%
Cc1ccc(C(=O)N(C)CCOc2ccccc2)cc1S(=O)(=O)N1CCCCC1	-23.6%	-19.7	i	i	-16.3	4.4%
COc1cccc(NC(=S)N2CCN(S(C)(=O)=O)CC2)c1	3.5%	4.6	i	i	2.4	0.1%
CSc1cccc(NC(=O)c2ccc(CN3CCc4ccccc4C3)cc2)c1	?	-6.6	?	?	-96.0*	?
COc1ccc(OC)c(NC(=O)CC2C(=O)NCCN2C(=O)C(F)(F)F)c1 (centres undefined)	·	-1.4	i	i	·	·
Cc1cccc(NC(=O)Cn2c(SCC(=O)NCc3ccccc3)nc3ccccc32)c1C	·	-9.6	i	i	·	·
C=C(C)COc1ccc(-c2n[nH]c(C)c2-c2ccc(OC)c(OC)c2)c(O)c1	25.2%	-2.2	5.8µM*	6.51µM*	-9.5	?
CN(C(=O)CSc1nc(N)cc(=O)[nH]1)C1CCCCC1	·	7.2	?	i	24.2	·
COc1cc2c(cc1OC)CN(c1ccc(C(F)(F)F)cn1)CC2	?	3.7	?	i	-11.2	16.4µM*
Cc1nc(Nc2cnc(/C=C/c3cc(C(=O)Nc4cccc(C(F)(F)F)c4)ccc3C)cn2)cc(N2CCNCC2)n1	16.4µM*	4.2	?	?	-8.6	14.6µM*
Cc1ccc(N2CC(c3nnc(NC(=O)c4ccco4)s3)CC2=O)cc1C (centres undefined)	·	-8.2	i	i	·	·
Cc1cc(C)nc(N(C#N)CN2C(=O)c3ccccc3C2=O)n1	-5.1%	-15.0	i	i	13.7	0.1%
CC1=C(C(=O)OC(C)C)C(c2cccc([N+](=O)[O-])c2)C(C(=O)OC2CN(C(c3ccccc3)c3ccccc3)C2)=C(N)N1 (centres undefined)	?	1.3	·	·	·	21.1µM*
Cc1cccc(C(=O)NNC(=O)Nc2ccccc2)c1	-0.6%	-10.8	i	i	-16.0	-2.2%
Cc1cccc(OCC(=O)Nc2cc(-c3nc4cc(Cl)ccc4o3)ccc2C)c1	·	·	i	i	·	·
O=C(COC(=O)c1ccc(F)c(S(=O)(=O)N2CCOCC2)c1)NCc1ccccc1	2.2%	0.5	i	i	22.1	-2.5%
